Several values for one entry are separate records, joined by “and”; a condition that tells them apart may be missing. Equal entries are not always repeated. Inconclusive results are not listed. Activity calls are given as the source filed them. Unless noted, calls follow the shape of the dose curve; as a rule, active = well fitted curve in the direction sought with a large enough effect; inconclusive = small, poorly fitted or top-dose-only effect, or another doubt; inactive = no such curve, though single readings can be large; an effect the other way counts as inactive or inconclusive.
Key:
[1] = biological target: Glucocorticoid receptor (Homo sapiens) (UniProt P04150); assay: qHTS assay for small molecule agonists of glucocorticoid receptor signaling (AID 588532; active = well fitted curve in the direction sought with a large enough effect in the signal ratio, with a control signal flat; the % refers to the signal ratio;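 also: 100% = dexamethasone at 0.1 µM and 0% = DMSO only wells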); conditions: HeLa MMTV-bla, beta-lactamase ratio, agonist, 18 h; stronger effect = higher value; percent of dexamethasone control, DMSO zero
Chain of Glucocorticoid receptor (Homo sapiens) (P04150 whole entry, looked up): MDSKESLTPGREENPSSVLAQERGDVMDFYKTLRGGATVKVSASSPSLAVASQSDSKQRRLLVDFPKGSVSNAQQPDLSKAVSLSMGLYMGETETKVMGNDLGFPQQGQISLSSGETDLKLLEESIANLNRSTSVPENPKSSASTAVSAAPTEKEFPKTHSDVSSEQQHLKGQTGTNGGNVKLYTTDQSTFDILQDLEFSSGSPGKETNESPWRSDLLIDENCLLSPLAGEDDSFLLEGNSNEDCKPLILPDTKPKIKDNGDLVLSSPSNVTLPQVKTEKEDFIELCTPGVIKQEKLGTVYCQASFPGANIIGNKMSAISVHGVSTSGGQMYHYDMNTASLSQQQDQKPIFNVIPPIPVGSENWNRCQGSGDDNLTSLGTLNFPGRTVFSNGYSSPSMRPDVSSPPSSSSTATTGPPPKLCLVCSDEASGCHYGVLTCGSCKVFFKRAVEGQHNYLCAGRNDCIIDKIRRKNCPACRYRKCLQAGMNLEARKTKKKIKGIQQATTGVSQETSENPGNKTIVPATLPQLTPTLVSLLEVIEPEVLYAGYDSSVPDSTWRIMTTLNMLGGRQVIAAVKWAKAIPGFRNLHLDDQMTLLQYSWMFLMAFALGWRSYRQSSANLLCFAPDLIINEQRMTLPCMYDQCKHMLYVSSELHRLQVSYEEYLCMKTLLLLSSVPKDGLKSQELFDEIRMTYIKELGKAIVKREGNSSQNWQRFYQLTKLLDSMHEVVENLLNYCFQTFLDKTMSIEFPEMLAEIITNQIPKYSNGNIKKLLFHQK
Outline: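 MMTV-bla HeLa beta-lactamase reporter cells in 1% charcoal/dextran FBS medium, compounds up to 92 uM for 18 h at 37 C, CCF4 readout; normalized to 0.1 uM dexamethasone (100%), EC50 and efficacy from Hill fits.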

[2] = biological target: Glucocorticoid receptor (Homo sapiens) (UniProt P04150); assay: qHTS assay for small molecule antagonists of glucocorticoid receptor signaling (AID 588533; active = well fitted inhibition curve with a large enough effect in the signal ratio, with a control signal flat, not every such curve was filed as active; the % refers to the signal ratio; also: potency is read from the fitted curve at half-maximal effect)
Outline: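 Antagonist-mode qHTS: compound titrations added to GRE-bla HeLa cells, then dexamethasone 2 nM final; 18 h, 37 C. CCF4 FRET fluorescence normalized to dexamethasone and DMSO; IC50 from Hill fit.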

[3] = biological target: Peroxisome proliferator-activated receptor gamma (Homo sapiens) (UniProt P37231); assay: qHTS assay for small molecule antagonists of peroxisome proliferator-activated receptor gamma signaling (AID 588537; active = well fitted inhibition curve with a large enough effect in the signal ratio, with a control signal flat, not every such curve was filed as active; the % refers to the signal ratio; also: potency is read from the fitted curve at half-maximal effect)
Chain of Peroxisome proliferator-activated receptor gamma (Homo sapiens) (P37231 whole entry, looked up): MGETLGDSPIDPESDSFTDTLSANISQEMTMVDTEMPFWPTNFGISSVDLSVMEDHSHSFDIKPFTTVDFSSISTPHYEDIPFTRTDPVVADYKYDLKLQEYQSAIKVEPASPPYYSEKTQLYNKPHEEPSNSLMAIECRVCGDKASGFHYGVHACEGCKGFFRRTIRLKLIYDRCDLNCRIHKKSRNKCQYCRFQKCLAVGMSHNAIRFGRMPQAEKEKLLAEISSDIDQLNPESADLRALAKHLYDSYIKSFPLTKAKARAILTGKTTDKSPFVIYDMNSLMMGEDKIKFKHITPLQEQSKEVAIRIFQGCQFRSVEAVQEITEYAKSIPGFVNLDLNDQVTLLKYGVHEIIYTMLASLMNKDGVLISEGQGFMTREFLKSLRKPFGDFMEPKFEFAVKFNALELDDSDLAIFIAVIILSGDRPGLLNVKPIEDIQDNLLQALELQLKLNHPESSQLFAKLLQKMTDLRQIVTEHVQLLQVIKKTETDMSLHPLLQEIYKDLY
Outline: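 Read-out: CCF4 fluorescence (ex 405, em 460/530 nm) after 2 h at RT. Cells were HEK293 carrying a UAS-bla reporter and treated 16 h at 37 C with compound plus rosiglitazone (50 nM final). Normalized to rosiglitazone and DMSO.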

[4] = biological target: Vitamin D3 receptor (Homo sapiens) (UniProt P11473); assay: qHTS assay for small molecule antagonists of vitamin D receptor signaling (AID 588541; calls by dose curve; also: potency is read from the fitted curve at half-maximal effect)
Chain of Vitamin D3 receptor (Homo sapiens) (P11473 whole entry, looked up): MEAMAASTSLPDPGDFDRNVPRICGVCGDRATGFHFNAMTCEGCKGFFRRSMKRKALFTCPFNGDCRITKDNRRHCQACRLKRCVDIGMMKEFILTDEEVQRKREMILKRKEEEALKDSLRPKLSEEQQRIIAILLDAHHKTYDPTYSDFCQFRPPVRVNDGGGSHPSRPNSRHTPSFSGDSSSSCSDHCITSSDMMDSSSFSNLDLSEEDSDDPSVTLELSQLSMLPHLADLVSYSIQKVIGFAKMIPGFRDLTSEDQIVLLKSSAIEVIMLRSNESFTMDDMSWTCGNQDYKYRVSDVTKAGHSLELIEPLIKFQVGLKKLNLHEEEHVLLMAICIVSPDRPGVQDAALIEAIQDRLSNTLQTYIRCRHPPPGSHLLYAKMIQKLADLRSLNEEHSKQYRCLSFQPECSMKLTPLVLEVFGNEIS
Outline: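 VDR-UAS-bla HEK293T cells in 2% charcoal-stripped FBS were stimulated with 1-alpha,25-dihydroxyvitamin D3 (3 nM final) plus compound for 16 h at 37 C. The beta-lactamase CCF4 readout was normalized to 50 nM agonist and DMSO, and Hill fits gave IC50.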

[5] = biological target: Vitamin D3 receptor (Homo sapiens) (UniProt P11473); assay: qHTS assay for small molecule agonists of vitamin D receptor signaling (AID 588543; calls by dose curve;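 also: 0% = DMSO basal and 100% = reference agonist control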)
Outline: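 qHTS in agonist mode: compound titrations stimulate a VDR-driven β-lactamase reporter in HEK293T cells over 16 h at 37 °C. Response normalized to 50 nM 1α,25-dihydroxyvitamin D3 = 100%, DMSO = 0%; Hill fitting gives EC50 and maximal response.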

[6] = qHTS assay for small molecule agonists of retinoid X receptor alpha signaling (AID 588544; calls by dose curve;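 as to activation: 0% = DMSO basal wells and 100% = reference agonist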); conditions: HEK293T RXRa-UAS-bla, beta-lactamase reporter, 18 h; 530 nm emission
[7] = biological target: Retinoic acid receptor RXR-alpha (Homo sapiens) (UniProt P19793); assay: as above
Chain of Retinoic acid receptor RXR-alpha (Homo sapiens) (P19793 whole entry, looked up): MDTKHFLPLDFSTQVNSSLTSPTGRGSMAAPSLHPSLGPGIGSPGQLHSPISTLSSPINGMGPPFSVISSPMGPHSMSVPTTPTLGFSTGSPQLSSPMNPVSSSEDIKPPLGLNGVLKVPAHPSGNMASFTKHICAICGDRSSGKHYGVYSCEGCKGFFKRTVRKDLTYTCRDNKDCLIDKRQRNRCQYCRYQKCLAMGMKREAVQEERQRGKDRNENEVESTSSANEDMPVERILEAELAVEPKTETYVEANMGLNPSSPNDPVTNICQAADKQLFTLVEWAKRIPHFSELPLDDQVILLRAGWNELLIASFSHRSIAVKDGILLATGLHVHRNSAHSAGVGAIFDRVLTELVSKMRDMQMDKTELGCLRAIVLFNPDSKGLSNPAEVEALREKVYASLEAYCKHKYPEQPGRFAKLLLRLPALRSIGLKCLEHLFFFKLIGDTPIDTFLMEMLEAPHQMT

[8] = S16 Schwann cell PMP22 intronic element firefly luciferase assay (AID 624032);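 also: series mostly up to about 58 µM; plate controls were DMSO for no effect and PTC124 positive control mean for full effect; nearly all actives have a fitted effect of over 30% in size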
Outline: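 Rat S16 Schwann cells stably carrying firefly luciferase driven by a PMP22 intronic element, in 10% FBS, treated 24 h at 37 C. ONE-Glo luminescence normalized to PTC124 control and DMSO (0%); curves classed by r2, magnitude and activity.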

[9] = biological target: Glutaminase kidney isoform, mitochondrial (Homo sapiens) (UniProt O94925); assay: qHTS for Inhibitors of Glutaminase (GLS): LOPAC Validation (AID 624146);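 also: glutamate product detected by oxidase and peroxidase coupled Amplex red fluorescence gain; series mostly up to about 46 µM; % is scaled to controls: 0 for no effect and ±100 for the full control effect; nearly all actives have a fitted effect of over 60% in size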
Outline: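 hKGA; 45 mM KH2PO4 pH 8.2 + 0.02% Tween-20; cpd via pin tool; 1 mM Gln soln; GluOx/HRP/Amplex Red; RT 30 min; fluor. t0 & final.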

[10] = biological target: Peroxisome proliferator-activated receptor gamma (Homo sapiens) (UniProt P37231); assay: qHTS assay for small molecule agonists of peroxisome proliferator-activated receptor gamma signaling (AID 588536; active = well fitted curve in the direction sought with a large enough effect in the signal ratio, with a control signal flat, not every such curve was filed as active; the % refers to the signal ratio;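 also: 0% = DMSO basal wells and 100% = rosiglitazone at 2 µM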)
Outline: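 Beta-lactamase reporter read-out: CCF4 fluorescence (ex 405, em 460/530 nm) after 2 h at RT. HEK293 GeneBLAzer cells were treated for 16 h at 37 C. Hill fits gave EC50 and efficacy versus 2 uM rosiglitazone (100%) and DMSO (0%).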

[11] = biological target: Thyroid hormone receptor beta (Homo sapiens) (UniProt P10828); assay: qHTS assay for small molecule agonists of thyroid hormone receptor beta signaling (AID 588545; calls by dose curve)
Chain of Thyroid hormone receptor beta (Homo sapiens) (P10828 whole entry, looked up): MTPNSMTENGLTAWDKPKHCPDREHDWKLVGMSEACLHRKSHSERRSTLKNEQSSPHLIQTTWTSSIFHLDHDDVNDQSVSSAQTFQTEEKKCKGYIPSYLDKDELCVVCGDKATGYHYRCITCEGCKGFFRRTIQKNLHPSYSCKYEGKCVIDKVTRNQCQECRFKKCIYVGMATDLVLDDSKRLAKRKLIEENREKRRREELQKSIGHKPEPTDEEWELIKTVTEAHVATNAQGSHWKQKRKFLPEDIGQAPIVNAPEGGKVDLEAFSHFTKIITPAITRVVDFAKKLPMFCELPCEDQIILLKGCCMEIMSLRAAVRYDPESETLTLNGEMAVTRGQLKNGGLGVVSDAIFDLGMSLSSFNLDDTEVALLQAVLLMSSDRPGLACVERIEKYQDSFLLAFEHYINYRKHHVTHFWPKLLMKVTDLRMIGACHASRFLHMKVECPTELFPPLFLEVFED
Outline: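 HEK 293 TR-UAS-bla; agonist mode; 18 hrs, 37 C; CCF4, ex 405/em 460 and 530 nm; norm. T3 10 nM = 100%, DMSO = 0%; Hill fit → EC50, efficacy.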

[12] = qHTS assay for small molecule antagonists of retinoid X receptor alpha signaling (AID 588546; active = well fitted inhibition curve with a large enough effect in the signal ratio, with a control signal flat, not every such curve was filed as active; the % refers to the signal ratio; also: potency is read from the fitted curve at half-maximal effect;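 as to max response: cells stimulated with 9-cis-retinoic acid as agonist; % is scaled to controls: 0 for no effect and ±100 for the full control effect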); conditions: HEK293T RXRa-UAS-bla, beta-lactamase ratio, antagonist mode; measured here: W530 green channel, cytotoxicity proxy
Outline: (§1)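 Beta-lactamase reporter inhibition, read as CCF4 fluorescence ratio (ex 405, em 460/530 nm) after 2 h at RT. HEK293T UAS-bla cells, 2500/well, were stimulated with 9-cis-RA at 500 or 100 nM final alongside test compound for 18 h at 37 C.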

[13] = biological target: Retinoic acid receptor RXR-alpha (Homo sapiens) (UniProt P19793); assay: as above; conditions: HEK293T RXRa-UAS-bla, beta-lactamase ratio, antagonist mode
Outline: as §1

[14] = biological target: Voltage-gated inwardly rectifying potassium channel KCNH2 (Homo sapiens) (UniProt Q12809); assay: qHTS Assay for Small Molecule Inhibitors of the Human hERG Channel Activity (AID 588834);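 also: U2OS cells transduced with hERG by BacMam; top concentration of the series differs between compounds; % is scaled to controls: 0 for no effect and ±100 for the full control effect; lower thallium flux fluorescence means stronger hERG block; nearly all actives have a fitted effect of over 50% in size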
Chain of Voltage-gated inwardly rectifying potassium channel KCNH2 (Homo sapiens) (Q12809 whole entry, looked up): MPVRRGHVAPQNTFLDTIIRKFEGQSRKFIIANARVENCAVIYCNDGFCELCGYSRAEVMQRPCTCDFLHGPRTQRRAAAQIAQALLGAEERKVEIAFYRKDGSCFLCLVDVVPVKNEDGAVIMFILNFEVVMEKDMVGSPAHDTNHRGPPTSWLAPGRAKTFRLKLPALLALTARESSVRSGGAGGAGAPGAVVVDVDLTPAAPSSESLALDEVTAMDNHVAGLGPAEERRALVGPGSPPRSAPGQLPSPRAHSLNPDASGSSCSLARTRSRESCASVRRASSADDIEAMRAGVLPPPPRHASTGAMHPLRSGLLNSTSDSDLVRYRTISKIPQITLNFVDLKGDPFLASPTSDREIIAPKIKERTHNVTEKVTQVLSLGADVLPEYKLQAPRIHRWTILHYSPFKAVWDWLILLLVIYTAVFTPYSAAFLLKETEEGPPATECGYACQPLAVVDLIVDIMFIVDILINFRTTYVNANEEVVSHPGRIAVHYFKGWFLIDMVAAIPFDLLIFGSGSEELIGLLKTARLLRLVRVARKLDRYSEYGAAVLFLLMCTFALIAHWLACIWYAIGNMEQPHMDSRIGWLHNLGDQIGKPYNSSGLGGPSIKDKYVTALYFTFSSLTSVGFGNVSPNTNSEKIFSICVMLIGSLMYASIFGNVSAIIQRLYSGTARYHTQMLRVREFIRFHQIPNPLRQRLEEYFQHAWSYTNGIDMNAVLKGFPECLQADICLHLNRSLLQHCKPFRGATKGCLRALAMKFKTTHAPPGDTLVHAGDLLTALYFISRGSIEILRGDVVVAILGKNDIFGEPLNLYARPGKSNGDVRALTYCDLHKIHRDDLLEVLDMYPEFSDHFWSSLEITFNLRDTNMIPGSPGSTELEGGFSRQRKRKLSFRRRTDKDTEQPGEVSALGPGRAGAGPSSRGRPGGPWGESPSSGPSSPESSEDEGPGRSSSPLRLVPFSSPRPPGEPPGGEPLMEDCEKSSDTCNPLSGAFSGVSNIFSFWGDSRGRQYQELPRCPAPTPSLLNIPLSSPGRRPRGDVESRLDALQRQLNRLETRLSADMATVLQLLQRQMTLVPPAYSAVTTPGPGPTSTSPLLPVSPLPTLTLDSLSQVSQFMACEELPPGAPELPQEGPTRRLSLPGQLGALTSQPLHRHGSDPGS
Outline: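 Cells were infected with hERG-BacMam virus for 4 hrs at room temperature, grown overnight, then seeded at 2000/well. After dye loading and roughly 10 min compound treatment, thallium influx was triggered and fluorescence recorded.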

[15] = S16 Schwann cell viability assay (CellTiter-Glo assay) (AID 624031);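 also: cellular ATP luminescence as a viability measure; series mostly up to about 58 µM; plate controls were DMSO-treated cells for no effect and cell-free wells for full effect; nearly all actives have a fitted effect of over 70% in size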
Outline: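 Luminescent ATP read-out (CellTiter-Glo) after 24 h compound exposure of native S16 rat Schwann cells at 37 °C. Signals were normalized between cell-free wells and DMSO-treated cells, set as 0% activity.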

[16] = qHTS assay for small molecule antagonists of peroxisome proliferator-activated receptor delta signaling (AID 588535; active = well fitted inhibition curve with a large enough effect in the signal ratio, with a control signal flat, not every such curve was filed as active; the % refers to the signal ratio;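 as to max response: cells co-treated with a PPAR-delta agonist as stimulator during compound exposure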); conditions: HEK293T PPARd-UAS-bla, beta-lactamase FRET ratio, 18 h; 460 nm channel
Outline: (§2)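 Beta-lactamase reporter read-out (405 nm excitation, 460/530 nm emission) after CCF4 loading for 2 hrs at RT. HEK293T PPAR-delta-UAS-bla cells, 2% charcoal/dextran FBS, compounds for 18 hrs at 37 C. Hill fit gave IC50 and efficacy.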

[17] = biological target: Peroxisome proliferator-activated receptor delta (Homo sapiens) (UniProt Q03181); assay: as above
Chain of Peroxisome proliferator-activated receptor delta (Homo sapiens) (Q03181 whole entry, looked up): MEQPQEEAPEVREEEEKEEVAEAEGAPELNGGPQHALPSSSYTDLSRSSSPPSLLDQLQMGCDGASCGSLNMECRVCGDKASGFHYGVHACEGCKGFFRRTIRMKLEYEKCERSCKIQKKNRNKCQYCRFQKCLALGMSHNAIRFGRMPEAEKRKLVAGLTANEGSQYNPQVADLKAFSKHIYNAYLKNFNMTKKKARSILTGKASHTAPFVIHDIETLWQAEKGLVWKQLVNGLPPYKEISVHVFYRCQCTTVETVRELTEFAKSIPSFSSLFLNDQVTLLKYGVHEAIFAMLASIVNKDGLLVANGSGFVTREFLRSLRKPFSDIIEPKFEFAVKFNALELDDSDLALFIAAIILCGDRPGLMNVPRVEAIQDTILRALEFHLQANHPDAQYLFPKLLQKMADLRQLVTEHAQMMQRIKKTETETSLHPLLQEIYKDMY
Outline: as §2

[18] = biological target: Thyroid hormone receptor beta (Homo sapiens) (UniProt P10828); assay: qHTS assay for small molecule antagonists of thyroid hormone receptor beta signaling (AID 588547; active = well fitted inhibition curve with a large enough effect in the signal ratio, with a control signal flat, not every such curve was filed as active; the % refers to the signal ratio; also: potency is read from the fitted curve at half-maximal effect;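 as to activity change % (negative = inhibition): cells stimulated with 0.4 nM T3 agonist during compound exposure; series mostly up to about 77 µM; % is scaled to controls: 0 for no effect and ±100 for the full control effect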); conditions: TR-UAS-bla HEK293, beta-lactamase ratio, antagonist mode, 18 h
Outline: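 TR-UAS-bla GripTite HEK293 cells in 2% charcoal/dextran FBS medium; compounds 0.59 nM to 92 uM with T3 at 0.4nM final, 18 h at 37 C. Beta-lactamase read by CCF4 fluorescence (460/530 nm); Hill fits gave IC50 and efficacy.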

[19] = biological target: Luciferin 4-monooxygenase (Photinus pyralis) (UniProt P08659); assay: Biochemical firefly luciferase enzyme assay for NPC (AID 624030);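 also: purified P. pyralis luciferase at 10 nM with luciferin and ATP substrate; series mostly up to about 59 µM; 0% = DMSO and -100% = full luciferase inhibition by PTC124 control; nearly all actives have a fitted effect of over 70% in size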
Chain of Luciferin 4-monooxygenase (Photinus pyralis) (P08659 whole entry, looked up): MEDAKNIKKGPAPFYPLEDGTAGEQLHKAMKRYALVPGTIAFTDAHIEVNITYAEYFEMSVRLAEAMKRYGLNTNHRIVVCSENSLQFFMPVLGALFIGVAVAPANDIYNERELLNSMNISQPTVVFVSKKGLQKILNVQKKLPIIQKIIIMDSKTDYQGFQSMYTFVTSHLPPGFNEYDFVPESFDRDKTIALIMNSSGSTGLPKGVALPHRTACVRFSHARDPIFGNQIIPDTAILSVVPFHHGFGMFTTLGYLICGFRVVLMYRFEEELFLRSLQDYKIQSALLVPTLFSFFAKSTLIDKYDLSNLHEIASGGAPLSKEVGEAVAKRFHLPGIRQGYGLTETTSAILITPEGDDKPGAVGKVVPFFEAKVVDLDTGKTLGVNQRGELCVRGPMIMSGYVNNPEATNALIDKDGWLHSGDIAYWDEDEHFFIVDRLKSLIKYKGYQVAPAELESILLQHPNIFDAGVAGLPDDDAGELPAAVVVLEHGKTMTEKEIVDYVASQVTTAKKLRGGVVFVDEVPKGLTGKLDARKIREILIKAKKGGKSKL
Outline: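 Purified P. pyralis luciferase at 10 nM in 50 mM Tris Acetate (final), luminescence read within 5 minutes of enzyme addition to compounds. Activity normalised to PTC124 versus DMSO; concentration-response curves classed by r2, magnitude and activity.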

C[C@]12CC[C@@H]3c4ccc(O)cc4CC[C@H]3[C@@H]1CC[C@@H]2O
active: Potency [2] 7.08 µM | Potency [3] 39.8 µM
6.82%: max response [6]
inactive: activation [1] -6.54% | Potency [4] | outcome [5] | outcome [7] | Potency [8] | Potency [9]

CC(C)(Oc1ccc(Cl)cc1)C(=O)O
-15.3%: max response [12]
inactive: Potency [2] | outcome [10] | Potency [3] | Potency [4] | outcome [5] | outcome [7] | outcome [11] | max response [13] 2.91% | Potency [14] | Potency [15] | Potency [8]
-16.7%: max response [6]

CN(C)/N=N/c1nc[nH]c1C(N)=O
24%: max response [16]
27.5%: max response [6]
inactive: activation [1] -5.55% | Potency [17] | outcome [10] | Potency [3] | outcome [7] | outcome [11] | max response [13] 17.7% | activity change % (negative = inhibition) [18] -19.3% | Potency [14] | Potency [19] | Potency [15] | Potency [8]
-0.507%: max response [12]

C=CCc1ccc(O)c(OC)c1
-13.4% and -16.3%: max response [6]
-4.42% and -7.03%: max response [12]
11.6% and 2.37%: max response [16]
inactive: Potency [17] | outcome [10] | Potency [3] | outcome [7] | max response [13] -1.42% and -1.33% | Potency [14] | Potency [19] | Potency [15]

COc1cccc2c1C(=O)c1c(O)c3c(c(O)c1C2=O)C[C@@](O)(C(C)=O)C[C@@H]3O[C@H]1C[C@H](N)[C@H](O)[C@H](C)O1
inactive: Potency [14] | Potency [15] | Potency [8]
active: Potency [4] 8.91 µM | Potency [13] 5.62 µM | Potency [18] 5.01 µM
-11.9%: max response [12]

O=C(O)CCCCC(=O)O
inactive: activation [1] 6.23% | Potency [2] | outcome [10] | Potency [3] | Potency [4] | outcome [5] | outcome [7] | activity change % (negative = inhibition) [18] 0.209% | Potency [14] | Potency [15] | Potency [8]
-28.1%: max response [6]

C[C@H](CCC(=O)O)[C@H]1CC[C@H]2[C@@H]3C(=O)C[C@@H]4CC(=O)CC[C@]4(C)[C@H]3CC(=O)[C@]12C
inactive: Potency [14]

COc1ccc(OC)c(C(O)CNC(=O)CN)c1 (stereo not given)
inactive: Potency [14]
